PubChem BioAssay (NCI)
The panel holds about 83,000 compounds, 20% with a hit somewhere; the sample as a whole holds those more often.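 Percent growth is the endpoint: 0 to 100 indicates growth inhibition (40 means 60% inhibition), 0 means no net growth, and negative values indicate cell death.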 Values without a mark were called inactive. The source made the active and inactive calls. Rule for the calls: active = growth percent below 10; inactive = the rest.

Tests used:
Assay in all cases: NCI-60 one-dose screen, 48 h (100 = growth as untreated, 0 = no growth, -100 = all killed)
Details in all cases: 10 µM unless noted
DU-145 prostate = tested on: DU-145 prostate
K-562 leukemia = tested on: K-562 leukemia
MALME-3M melanoma = tested on: MALME-3M melanoma
MDA-MB-231 breast = tested on: MDA-MB-231 breast
RXF 393 renal = tested on: RXF 393 renal
SF-268 CNS = tested on: SF-268 CNS
SF-295 CNS = tested on: SF-295 CNS
SF-539 CNS = tested on: SF-539 CNS
UACC-257 melanoma = tested on: UACC-257 melanoma
M14 melanoma = tested on: M14 melanoma
HCT-15 colon = tested on: HCT-15 colon
HT29 colon = tested on: HT29 colon
SNB-75 CNS = tested on: SNB-75 CNS
SNB-19 CNS = tested on: SNB-19 CNS
U251 CNS = tested on: U251 CNS
PC-3 prostate = tested on: PC-3 prostate
SK-MEL-5 melanoma = tested on: SK-MEL-5 melanoma
UACC-62 melanoma = tested on: UACC-62 melanoma
LOX IMVI melanoma = tested on: LOX IMVI melanoma
SK-MEL-28 melanoma = tested on: SK-MEL-28 melanoma

Row | SMILES | growth (DU-145 prostate) | growth (K-562 leukemia) | growth (MALME-3M melanoma) [%] | growth (MDA-MB-231 breast) | growth (RXF 393 renal) | growth (SF-268 CNS) [%] | growth (SF-295 CNS) | growth (SF-539 CNS) | growth (UACC-257 melanoma) [%] | growth (M14 melanoma) | growth (HCT-15 colon) | growth (HT29 colon) | growth (SNB-75 CNS) | growth (SNB-19 CNS) [%] | growth (U251 CNS) | growth (PC-3 prostate) | growth (SK-MEL-5 melanoma) | growth (UACC-62 melanoma) [%] | growth (LOX IMVI melanoma) | growth (SK-MEL-28 melanoma)
1 | CCOC(=O)c1noc2c1CCc1cn(Cc3cc(OC)cc(OC)c3)cc1-2 | 104% | 102% | 107 | 117% | 113% | 96.8 | 95.3% | 98.8% | 101 | 101% | 96.4% | 75.4% | 95.8% | 113 | 110% | 92.8% | 101% | 103 | 95.5% | 105%
2 | COc1ccc(/C=C/C(=O)/C=C(/C=C/c2ccc(OC)c(OC)c2OC)OB(F)F)c(OC)c1OC | 42.9% | 9.46% (active) | 16.4 | 7.37% (active) | 6.5% (active) | 31.9 | 56.4% | 32.9% | 37 | 19.1% | 9.58% (active) | 13.9% | 94.5% | 57.1 | 4.99% (active) | 29.1% | 36.8% | 35.4 | -5.79% (active) | 41%
3 | Oc1ccc(O)c(-[n+]2ccccc2)c1 | 108% | 107% | 112 | 110% | 106% | 102 | 110% | 108% | 95.1 | 103% | 105% | 93.6% | 104% | 100 | 97.1% | 92.5% | 97.7% | 103 | 95.7% | 116%
4 | CC(C)CCC[C@@H](C)[C@H]1CC[C@H]2[C@@H]3CC=C4N(c5ccccc5)C(=O)CC[C@]4(C)[C@H]3CC[C@]12C | 103% | 103% | 97.8 | 111% | 103% | 99.3 | 99% | 101% | 105 | 96.1% | 96.4% | 90.3% | 93.6% | 109 | 101% | 80.4% | 99.1% | 98.9 | 98% | 106%
5 | COc1ccc2c(c1)C(=O)/C(=C/c1cccc(OCC(=O)c3ccccc3)c1)O2 | 13.5% | -98.3% (active) | 45.1 | 67.3% | -56.8% (active) | 36.2 | 91.3% | -14.7% (active) | 42.9 | 49.8% | 31.8% | -15.7% (active) | -8.04% (active) | 99.1 | 41.5% | -43.4% (active) | 50.2% | 67 | -5.01% (active) | -11.1% (active)
6 | Nc1ncnc2c1ccn2-c1cccc(NC(=O)c2cccc(C(F)(F)F)c2)c1 | 81.8% | 59% | 98.4 | 58.4% | 58.5% | 67.5 | 36.4% | 64.4% | 93.2 | 83.9% | 41.7% | 58.4% | 67% | 88.4 | 44.9% | 51.7% | 41.1% | 77.3 | 62.2% | 85.1%
7 | Fc1ccc(Nc2ncnc3ccc(-c4cn[nH]c4)cc23)cc1Cl | 50.8% | 66.5% | 54.9 | 63.5% | 40.3% | 59.6 | 56.3% | 49.7% | 89.5 | 58.7% | 60.4% | 60.6% | 40.5% | 68.6 | 61.8% | 47.3% | 40.4% | 60 | 49% | 69.3%
8 | CC(=O)c1ccc2c(c1)C1C=CCC1[C@H](c1cc3c(cc1Br)OCO3)N2 (stereo not given in full) | -17% (active) | 4.19% (active) | 49.7 | 16.9% | -12.4% (active) | 40.6 | -36.7% (active) | -12.1% (active) | 75 | -7.21% (active) | 18.4% | 4.15% (active) | 30.6% | 44.6 | 14% | 20.9% | 9.13% (active) | 34.6 | -35.6% (active) | 72.7%
9 | O=c1c2ccccc2[nH]n1Cc1ccc2c(c1)OCO2 | 112% | 95.9% | 100 | 114% | 103% | 101 | 104% | 98.1% | 97 | 104% | 95.7% | 104% | 101% | 97 | 96.2% | 88.1% | 100% | 100 | 111% | 106%
10 | O=C(O)c1ccc2nc(-c3ccc(OCCCCCOc4ccc(-c5nc6ccc(C(=O)O)cc6[nH]5)cc4)cc3)[nH]c2c1 | 120% | 77.6% | 173 | 105% | -11.8% (active) | 156 | 123% | 108% | 78.8 | 94.1% | 74.3% | 51.4% | 96% | 59.6 | 96.4% | 90% | 3.26% (active) | 53 | 82% | 46.9%
11 | C[C@@H]1CC2C3C[C@H](F)C4=CC(=O)C=C[C@]4(C)[C@@]3(F)[C@@H](O)C[C@]2(C)[C@@]1(O)C(=O)CO (stereo not given in full) | 80.8% | 107% | 84.7 | 95.1% | 120% | 88.8 | 116% | 83.2% | 88.4 | 93.5% | 101% | 102% | 132% | 91.8 | 105% | 86.1% | 90.4% | 97.3 | 92.1% | 108%
12 | c1ccc2nc(Cn3cc[n+](Cc4ccc5ccccc5n4)c3)ccc2c1 | 88.7% | 41.1% | 50.2 | 77.9% | 86.6% | 67.1 | 91.5% | 58.8% | 21.9 | 69% | 102% | 41.9% | 70.7% | 47.7 | 44.2% | 42.6% | 16.9% | 54.6 | 75.4% | 63.8%
13 | CCN(CC)C(=O)C1CCN(C(=O)c2ccccc2)CC1 | 109% | 99.1% | 102 | 105% | 105% | 92.7 | 96.7% | 101% | 103 | 102% | 104% | 104% | 94% | 100 | 101% | 96.9% | 101% | 97.2 | 96.7% | 107%
